# Test results from PubChem BioAssay.
# Active and inactive are the calls of the source. Rule as the data show it, unless noted: active = inhibition above about 80%; inactive = the rest.
# Key:
# [1] = circadian clock period modulators, cell-based, LOPAC library, luminescence reporter (AID 2774; call rule not given here;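 also: values are relative to mean of DMSO wells on each plate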); conditions: circadian reporter cells, at 7 µM, actives lie on both sides
# [2] = LFS_MB_P medulloblastoma growth inhibition, cell-based, chromothripsis tumors, cisplatin or BGB combos (AID 1671449); conditions: LFS_MB_P medulloblastoma cells;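 also: cells exposed for 96 hours; 0% = vehicle DMSO and 100% = killing by high DMSO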
# [3] = HDN33 neuroblastoma growth inhibition, cell-based, chromothripsis tumors, cisplatin or BGB combos (AID 1671450); conditions: HDN33 neuroblastoma cells, stronger effect = higher value;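 also: cells exposed to compound for four days; 0% = vehicle DMSO and 100% = cell killing by high DMSO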
# [4] = ICB984 medulloblastoma cell growth inhibition, synergistic combos for chromothripsis tumors, cisplatin or BGB combos (AID 1671451; call rule not given here;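 also: cells exposed for 96 hours before readout; 0% = vehicle DMSO and 100% = killing by high DMSO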); conditions: ICB984 medulloblastoma cells, drug combinations, stronger effect = higher value
# [5] = LFS_MB_1R medulloblastoma cell growth inhibition, synergistic combos for chromothripsis tumors, cisplatin or BGB combos (AID 1671452); conditions: LFS_MB_1R medulloblastoma cells, stronger effect = higher value;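 also: cells exposed for 96 hours before readout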
# [6] = HTB85 osteosarcoma cell growth inhibition, synergistic combos for chromothripsis tumors, BGB or cisplatin IC20 combos (AID 1671453); conditions: HTB85 osteosarcoma cells, drug combinations, stronger effect = higher value;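 also: cells exposed for 96 hours before readout; 0% = vehicle DMSO and 100% = high DMSO killing control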
# [7] = CRL2098 osteosarcoma cell growth inhibition, synergistic combos for chromothripsis tumors, BGB or cisplatin IC20 combos (AID 1671454); conditions: CRL2098 osteosarcoma cells, drug combinations, stronger effect = higher value;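 also: cells exposed for 96 h before readout; 0% = vehicle DMSO and 100% = killing by high DMSO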
# [8] = HD-MB03 medulloblastoma cell growth inhibition, synergistic combos for chromothripsis tumors, BGB or cisplatin IC20 combos (AID 1671455; in the data active = inhibition above about 83%;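 also: 0% = vehicle DMSO and 100% = high DMSO as cytotoxic control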); conditions: HD-MB03 medulloblastoma cells, stronger effect = higher value
# [9] = UWB1.289 ovarian carcinoma cell growth inhibition, synergistic combos for chromothripsis tumors, BGB or cisplatin combos (AID 1671456); conditions: UWB1.289 ovarian carcinoma cells, stronger effect = higher value;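 also: cells exposed to compound for four days; 0% = vehicle DMSO and 100% = killing by high DMSO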
# [10] = LFS_MB_2R medulloblastoma cell growth inhibition, synergistic combos for chromothripsis tumors, cisplatin combos (AID 1671457); conditions: LFS_MB_2R medulloblastoma cells, stronger effect = higher value;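 also: cells exposed to compound for four days before readout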
# [11] = MDA-MB-436 breast carcinoma cell growth inhibition, synergistic combos for chromothripsis tumors, BGB or cisplatin combos (AID 1671458; call rule not given here;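 also: cells exposed for 96 hours; 0% = vehicle DMSO and 100% = killing by high DMSO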); conditions: MDA-MB-436 breast carcinoma growth inhibition, drug combinations, stronger effect = higher value
# [12] = UWB1.289_BRCA1 ovarian cancer growth, cell-based, BGB or cisplatin combinations (AID 1671459); conditions: UWB1.289 BRCA1 ovarian carcinoma, drug combinations, stronger effect = higher value
# [13] = human astrocyte viability loss, single and combined drugs, cytotoxicity control for chromothriptic childhood tumor combination screen, cell-based, BGB or cisplatin IC20 combos (AID 1671460); conditions: Human astrocytes, drug combinations, stronger effect = higher value;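 also: cells exposed to compounds for 96 hours before viability readout; 0% = vehicle and 100% = killing control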
# [14] = growth inhibition of BT084 medulloblastoma cells, cell-based, ICGC_MB145, cisplatin and BGB IC40 combos (AID 1671461); conditions: drug combinations, stronger effect = higher value;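 also: cells exposed to drugs for 96 hours; 0% = vehicle DMSO and 100% = high DMSO full killing control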
# [15] = growth inhibition of RCMB18 medulloblastoma cells, cell-based, cisplatin and BGB IC40 combos (AID 1671462); conditions: stronger effect = higher value;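 also: cells exposed to compound for four days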
# [16] = growth inhibition of CRL1545 osteosarcoma cells, cell-based, cisplatin and BGB IC20 combos (AID 1671464); conditions: stronger effect = higher value;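 also: cells exposed to compound for 96 hours before readout; 0% = vehicle DMSO and 100% = high DMSO killing control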
# [17] = viability rescue of complex I mutant cybrids, primary screen, cell-based, galactose medium, ATP luminescence (AID 1645843;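 active = z-score of at least 1.8 in each of two replicates, scored against plate mean and spread of sample wells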;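 also: positive z means more ATP and so rescue of galactose-driven cybrid death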); conditions: complex I mutant cybrid cells, 72 h, stronger effect = higher value
# [18] = antimalarial activity against Dd2 strain (AID 2302;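 active = growth inhibition above 50% at the single 2 µM test dose, taken to imply half-maximal potency below 2 µM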;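 also: 0% = DMSO untreated growth and 100% = chloroquine plus artemisinin killed control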); conditions: P. falciparum Dd2 in RBCs, LDH growth readout, 72 h; at 2 µM; stronger effect = higher value
# [19] = HepG2 cytotoxicity, primary screen, cytotoxicity control for P. falciparum antimalarial project, cell-based, ATP luminescence (AID 2303;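 active = inhibition above 50%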;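 also: 0% = DMSO wells and 100% = digitonin-killed cells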); conditions: HepG2 viability, 24-48 h, at 10 µM, stronger effect = higher value
# [20] = molecular target: L-lactate dehydrogenase (Plasmodium falciparum (isolate CDC / Honduras)) (UniProt Q27743); test: PfLDH activity inhibition – cell lysate, 3D7 strain, counter-screen for P. falciparum growth inhibition project (AID 2304; call rule not given here;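 also: 0% = vehicle and 100% = reference inhibitor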); conditions: P. falciparum 3D7 crude extract, LDH APAD/NBT absorbance; at 2 µM; stronger effect = higher value
# L-lactate dehydrogenase (Plasmodium falciparum (isolate CDC / Honduras)), sequence (Q27743 whole entry, looked up): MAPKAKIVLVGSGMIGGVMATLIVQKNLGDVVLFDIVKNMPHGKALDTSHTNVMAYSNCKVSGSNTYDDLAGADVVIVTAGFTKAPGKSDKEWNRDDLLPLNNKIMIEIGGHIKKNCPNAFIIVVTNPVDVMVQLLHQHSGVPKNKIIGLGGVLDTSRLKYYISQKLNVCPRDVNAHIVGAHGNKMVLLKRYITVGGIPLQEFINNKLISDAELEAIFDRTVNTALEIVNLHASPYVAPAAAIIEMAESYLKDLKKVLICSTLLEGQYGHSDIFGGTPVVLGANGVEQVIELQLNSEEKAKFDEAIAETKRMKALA
# [21] = inhibition of 3D7 malaria parasite growth – strain 3D7 (AID 2306; call rule not given here;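 also: 0% = DMSO wells and 100% = chloroquine plus artemisinin control wells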); conditions: P. falciparum 3D7 erythrocytic growth, LDH absorbance, 72 h; at 2 µM; stronger effect = higher value
# [22] = measured here: combination with BGB IC40, at 0.05 µM
# [23] = measured here: with BGB IC20 combination, at 0.5 µM
# [24] = measured here: with cisplatin IC20 combination, at 0.5 µM
# [25] = measured here: combination with cisplatin, at 0.5 µM
# [26] = measured here: combination with cisplatin, at 5 µM
compound,measurement,setting,value
Nc1ncnc2c1ncn2C1OC2COP(O)(=S)O[C@@H]2[C@@H]1O (some centres undefined),period change,[1],-0.125 h (inactive)
CC(O)C(C)OC(=O)[C@@H]1C[C@@H]2c3cccc4c3c(cn4C(C)C)C[C@H]2N(C)C1 (some centres undefined),period change,[1],0.035 h (inactive)
COc1cc(C2c3cc4c(cc3C(O)C3COC(=O)C23)OCO4)cc(OC)c1OC (centres undefined),inhibition,"[2]; at 0.5 µM, stronger effect = higher value",9.19% (inactive)
same,inhibition,"[2]; measured here: combination with BGB IC20, at 0.005 µM",-13.4%
same,inhibition,"[2]; measured here: combination with BGB IC40, at 0.005 µM",-36%
same,inhibition,[2]; [22],14.5%
same,inhibition,"[2]; measured here: combination with cisplatin, at 0.5 µM, stronger effect = higher value",-15.6%
same,inhibition,"[2]; measured here: combination with cisplatin, at 5 µM, stronger effect = higher value",45.9%
same,inhibition,"[3]; BGB combo, at 5 µM",67.6%
same,inhibition,[3]; at 0.5 µM,76.5% (inactive)
same,inhibition,"[3]; cisplatin combo, at 5 µM",70.5%
same,inhibition,[3]; [23],69.9%
same,inhibition,[3]; [24],66.6%
same,inhibition,"[3]; single agent, at 5 µM",91.8%
same,inhibition,"[4]; BGB IC20 combo, at 0.005 µM",44.2%
same,inhibition,"[4]; BGB IC40 combo, at 0.005 µM",19.6%
same,inhibition,"[4]; BGB IC40 combo, at 0.05 µM",10.9%
same,inhibition,[4]; at 0.5 µM,-21.6% (inactive)
same,inhibition,"[4]; cisplatin combo, at 0.05 µM",7.4%
same,inhibition,"[4]; cisplatin combo, at 0.5 µM",-22.1%
same,inhibition,"[4]; cisplatin combo, at 5 µM",19.8%
same,inhibition,"[4]; measured here: 5 uM single agent, at 5 µM",19.6%
same,inhibition,[5]; at 0.5 µM,38.7% (inactive)
same,inhibition,[5]; [22],42.5%
same,inhibition,[5]; [25],54.6%
same,inhibition,[5]; [26],60.9%
same,inhibition,[6]; at 0.5 µM,72.2% (inactive)
same,inhibition,"[6]; measured here: with BGB IC20, at 0.5 µM",55.2%
same,inhibition,"[6]; measured here: with BGB IC20, at 5 µM",54%
same,inhibition,"[6]; measured here: with cisplatin IC20, at 0.5 µM",72.6%
same,inhibition,"[6]; measured here: with cisplatin IC20, at 5 µM",73%
same,inhibition,"[6]; single agent, at 5 µM",89.8%
same,inhibition,[7]; at 0.5 µM,38.6% (inactive)
same,inhibition,"[7]; measured here: combination with BGB at IC20, at 0.5 µM",34.3%
same,inhibition,"[7]; measured here: combination with cisplatin at IC20, at 0.5 µM",46.2%
same,inhibition,[8]; at 0.5 µM,83.8% (active)
same,inhibition,"[8]; measured here: combo with BGB at IC20, at 0.5 µM",82.3%
same,inhibition,"[8]; measured here: combo with cisplatin at IC20, at 0.5 µM",76.1%
same,inhibition,[9]; at 0.5 µM,44.8% (inactive)
same,inhibition,"[9]; measured here: inhibition with BGB combination, at 0.05 µM",11.9%
same,inhibition,"[9]; measured here: inhibition with cisplatin combination, at 0.05 µM",39.3%
same,inhibition,[10]; at 0.5 µM,33.5% (inactive)
same,inhibition,[10]; [25],48.6%
same,inhibition,[10]; [26],47.1%
same,inhibition,[11]; at 0.5 µM,69.7% (inactive)
same,inhibition,"[11]; measured here: BGB combination, at 0.5 µM",58.4%
same,inhibition,"[11]; measured here: BGB combination, at 5 µM",53.6%
same,inhibition,"[11]; measured here: cisplatin combination, at 0.5 µM",72.1%
same,inhibition,"[11]; measured here: cisplatin combination, at 5 µM",74.9%
same,inhibition,"[12]; BGB combination, concentration series, at 5 µM",71.3%
same,inhibition,[12]; at 0.5 µM,57.4% (inactive)
same,inhibition,"[12]; cisplatin combination, concentration series, at 5 µM",70.5%
same,inhibition,[13]; at 0.5 µM,85.4% (active)
same,inhibition,"[13]; measured here: combo with BGB IC20, at 0.5 µM",85.6%
same,inhibition,"[13]; measured here: combo with cisplatin IC20, at 0.5 µM",76.9%
same,inhibition,[14]; at 0.5 µM,45.2% (inactive)
same,inhibition,"[14]; cisplatin combination, at 0.5 µM",43.7%
same,inhibition,"[14]; cisplatin combination, at 5 µM",48.4%
same,inhibition,"[14]; measured here: BGB IC40 combination 0.05 uM, at 0.05 µM",22.9%
same,inhibition,"[14]; single agent, at 5 µM",62.7%
same,inhibition,[15]; at 0.5 µM,21.7% (inactive)
same,inhibition,"[15]; cisplatin combo, at 5 µM",29.2%
same,inhibition,"[15]; measured here: BGB IC40 combination, at 0.05 µM",11.1%
same,inhibition,[15]; [25],20.9%
same,inhibition,"[15]; single agent, at 5 µM",18.7%
same,inhibition,[16]; at 0.5 µM,74.4% (inactive)
same,inhibition,[16]; [23],70.7%
same,inhibition,[16]; [24],76.3%
same,inhibition,"[16]; single agent, at 0.05 µM",49.3%
same,inhibition,"[16]; single agent, at 5 µM",85.7%
C[C@]12CC[C@H]3[C@@H](CCC4C[C@H](O)CC[C@@]43C)[C@@H]1CC[C@@H]2O (some centres undefined),period change,[1],0.065 h (inactive)
C=CCN1CCC2(C)c3cc(O)ccc3CC1[C@@H]2C (some centres undefined),period change,[1],-0.025 h (inactive)
CN1CCC(N(C)CCC2CCOCC2)CC1,z-score,[17],0.38 (inactive)
COc1ccc(CCN)cc1O,period change,[1],0.08 h (inactive)
CN1C[C@@H](CS(=O)(=O)N(C)C)C[C@@H]2c3cccc4c3c(cn4C)C[C@H]21,period change,[1],-0.105 h (inactive)
COC(=O)/C=C/c1ccc(CC(C)NCC(O)c2cccc(C(F)(F)F)c2)cc1 (centres undefined),growth inhibition,[18],96% (active)
same,inhibition,[19],16% (inactive)
same,inhibition,[20],0% (inactive)
same,growth inhibition,[21],97% (active)
